Assay results: PMC7862700, “An all-to-all approach to the identification of sequence-specific readers for epigenetic DNA modifications on cytosine”

Legend:
Assay in all cases: DAPPL (digital affinity profiling via proximity ligation, sequencing); 10 mM Tris-HCl pH 7.5, 50 mM NaCl, 1 mM DTT, 4% glycerol, room temperature, 30 min; GST-TFs on glutathione beads, 16-mer random dsDNA library, 0.1% formaldehyde crosslink after washing; high values mean tight binding
Details in all cases: protein: recombinant; tags: N-terminal GST; dsDNA, one strand shown
[1] = molecular target: T1, FLI1 (Homo sapiens, UniProt Q01543 1-452)
T1 sequence: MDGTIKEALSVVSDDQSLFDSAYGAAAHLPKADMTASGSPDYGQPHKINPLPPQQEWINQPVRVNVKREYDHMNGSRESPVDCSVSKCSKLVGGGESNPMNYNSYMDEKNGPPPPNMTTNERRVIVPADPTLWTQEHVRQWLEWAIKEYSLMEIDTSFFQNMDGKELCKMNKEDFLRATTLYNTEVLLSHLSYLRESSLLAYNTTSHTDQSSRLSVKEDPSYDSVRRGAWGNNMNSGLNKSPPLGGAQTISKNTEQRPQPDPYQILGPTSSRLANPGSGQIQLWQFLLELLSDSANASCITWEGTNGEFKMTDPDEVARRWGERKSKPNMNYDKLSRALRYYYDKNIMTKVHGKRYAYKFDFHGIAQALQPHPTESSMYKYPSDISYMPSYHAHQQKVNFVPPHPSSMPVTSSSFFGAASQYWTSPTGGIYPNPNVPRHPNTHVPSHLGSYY
In short: (§1)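 Sequencing on an Illumina NextSeq500 followed washing, crosslinking with 0.1% formaldehyde, proximity ligation (BsaI/T4 ligase, 1 h, 37 °C) and PCR amplification of pools that had been incubated for 30 min at room temperature with 200 nmole of a random double-stranded 16-mer DNA library in Tris/NaCl/DTT/glycerol buffer. Each pool held DNA-barcoded human transcription factors, expressed in yeast as GST fusions and captured on glutathione beads, plus a tag-only sample. Binding signal is a hexamer's read frequency for a factor divided by its frequency in the tag-only sample.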

[2] = molecular target: T2, ELK1 (Homo sapiens, UniProt P19419 1-428)
T2 sequence: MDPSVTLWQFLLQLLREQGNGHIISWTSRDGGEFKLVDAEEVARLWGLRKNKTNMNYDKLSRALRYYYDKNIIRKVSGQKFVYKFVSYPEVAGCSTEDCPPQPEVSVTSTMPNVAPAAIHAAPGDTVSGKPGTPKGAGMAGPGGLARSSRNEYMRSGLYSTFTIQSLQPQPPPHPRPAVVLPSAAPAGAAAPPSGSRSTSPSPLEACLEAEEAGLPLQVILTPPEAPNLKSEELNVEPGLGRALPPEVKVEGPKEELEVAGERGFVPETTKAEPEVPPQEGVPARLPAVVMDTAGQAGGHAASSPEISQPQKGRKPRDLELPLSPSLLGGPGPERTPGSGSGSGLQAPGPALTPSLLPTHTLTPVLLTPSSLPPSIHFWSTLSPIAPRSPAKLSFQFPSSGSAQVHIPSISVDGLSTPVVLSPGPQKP
In short: as §1

[3] = molecular target: T3, GABPA (Homo sapiens, UniProt Q06546 1-454)
T3 sequence: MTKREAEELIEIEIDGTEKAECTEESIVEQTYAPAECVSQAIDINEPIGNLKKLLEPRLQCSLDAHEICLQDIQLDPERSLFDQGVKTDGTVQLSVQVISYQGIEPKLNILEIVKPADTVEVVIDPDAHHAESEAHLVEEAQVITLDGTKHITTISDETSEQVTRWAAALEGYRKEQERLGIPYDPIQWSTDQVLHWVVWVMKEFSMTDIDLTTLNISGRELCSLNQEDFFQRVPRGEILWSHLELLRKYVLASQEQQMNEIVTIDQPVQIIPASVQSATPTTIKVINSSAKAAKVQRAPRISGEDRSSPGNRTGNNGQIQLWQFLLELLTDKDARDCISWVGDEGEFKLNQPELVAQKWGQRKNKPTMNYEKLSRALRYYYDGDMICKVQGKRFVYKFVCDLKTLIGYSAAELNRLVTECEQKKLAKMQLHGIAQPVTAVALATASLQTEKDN
In short: as §1

[4] = molecular target: T4, ERG (Homo sapiens, UniProt P11308 1-479)
T4 sequence: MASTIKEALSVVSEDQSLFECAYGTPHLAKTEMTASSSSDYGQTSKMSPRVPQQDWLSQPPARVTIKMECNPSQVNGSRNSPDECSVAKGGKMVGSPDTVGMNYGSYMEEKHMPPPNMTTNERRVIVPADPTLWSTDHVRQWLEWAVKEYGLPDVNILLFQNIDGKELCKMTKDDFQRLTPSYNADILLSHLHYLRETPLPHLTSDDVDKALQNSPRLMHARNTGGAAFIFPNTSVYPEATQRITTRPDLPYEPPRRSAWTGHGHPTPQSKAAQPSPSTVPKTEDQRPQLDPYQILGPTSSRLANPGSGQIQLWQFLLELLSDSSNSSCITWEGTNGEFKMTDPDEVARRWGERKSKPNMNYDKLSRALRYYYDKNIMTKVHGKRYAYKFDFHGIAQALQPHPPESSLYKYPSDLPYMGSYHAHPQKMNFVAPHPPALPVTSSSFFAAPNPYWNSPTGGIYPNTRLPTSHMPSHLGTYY
In short: as §1

[5] = molecular target: ELF1 (Homo sapiens, UniProt P32519 1-619)
In short: as §1

[6] = molecular target: T5, EHF (Homo sapiens, UniProt Q9NZC4 1-300)
T5 sequence: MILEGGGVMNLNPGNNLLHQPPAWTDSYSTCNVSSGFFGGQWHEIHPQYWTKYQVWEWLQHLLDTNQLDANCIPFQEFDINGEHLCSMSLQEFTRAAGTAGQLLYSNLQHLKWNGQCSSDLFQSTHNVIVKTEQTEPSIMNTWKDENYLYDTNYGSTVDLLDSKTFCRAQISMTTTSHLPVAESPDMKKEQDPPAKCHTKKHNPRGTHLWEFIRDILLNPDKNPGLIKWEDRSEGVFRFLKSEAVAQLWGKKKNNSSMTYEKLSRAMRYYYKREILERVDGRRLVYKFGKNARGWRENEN
In short: as §1

[7] = molecular target: SPI1 (Homo sapiens, UniProt P17947 1-270)
In short: as §1

[8] = molecular target: SPIB (Homo sapiens, UniProt Q01892 1-262)
In short: as §1

[9] = molecular target: T6, ELK3 (Homo sapiens, UniProt P41970 1-407)
T6 sequence: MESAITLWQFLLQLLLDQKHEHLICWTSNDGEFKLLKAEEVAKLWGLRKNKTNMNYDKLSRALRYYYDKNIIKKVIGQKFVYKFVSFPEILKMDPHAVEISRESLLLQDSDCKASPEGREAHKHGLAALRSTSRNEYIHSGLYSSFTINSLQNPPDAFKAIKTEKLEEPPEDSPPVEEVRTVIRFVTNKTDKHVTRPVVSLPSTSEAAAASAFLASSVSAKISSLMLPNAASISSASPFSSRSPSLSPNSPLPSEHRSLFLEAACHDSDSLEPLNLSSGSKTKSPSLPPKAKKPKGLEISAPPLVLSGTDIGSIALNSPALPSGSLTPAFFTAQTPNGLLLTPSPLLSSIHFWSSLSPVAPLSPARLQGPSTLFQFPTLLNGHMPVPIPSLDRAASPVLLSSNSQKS
In short: as §1

Sequence of ELF1 (P32519 whole entry): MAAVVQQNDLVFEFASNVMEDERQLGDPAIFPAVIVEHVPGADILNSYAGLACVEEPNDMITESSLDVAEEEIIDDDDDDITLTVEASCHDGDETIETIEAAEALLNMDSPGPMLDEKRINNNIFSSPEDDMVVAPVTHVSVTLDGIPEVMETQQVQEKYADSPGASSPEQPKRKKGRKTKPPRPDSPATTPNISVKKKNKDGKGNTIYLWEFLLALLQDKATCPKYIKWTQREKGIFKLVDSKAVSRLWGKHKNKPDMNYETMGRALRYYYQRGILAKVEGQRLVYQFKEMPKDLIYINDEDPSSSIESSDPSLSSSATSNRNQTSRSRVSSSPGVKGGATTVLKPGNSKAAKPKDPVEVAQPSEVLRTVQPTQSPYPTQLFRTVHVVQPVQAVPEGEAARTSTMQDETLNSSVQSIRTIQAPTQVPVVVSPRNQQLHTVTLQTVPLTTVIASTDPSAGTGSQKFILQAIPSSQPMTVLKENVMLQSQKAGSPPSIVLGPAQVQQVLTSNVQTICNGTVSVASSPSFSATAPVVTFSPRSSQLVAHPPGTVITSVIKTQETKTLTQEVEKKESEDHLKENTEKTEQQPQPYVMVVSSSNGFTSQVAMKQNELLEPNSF
Sequence of SPIB (Q01892 whole entry): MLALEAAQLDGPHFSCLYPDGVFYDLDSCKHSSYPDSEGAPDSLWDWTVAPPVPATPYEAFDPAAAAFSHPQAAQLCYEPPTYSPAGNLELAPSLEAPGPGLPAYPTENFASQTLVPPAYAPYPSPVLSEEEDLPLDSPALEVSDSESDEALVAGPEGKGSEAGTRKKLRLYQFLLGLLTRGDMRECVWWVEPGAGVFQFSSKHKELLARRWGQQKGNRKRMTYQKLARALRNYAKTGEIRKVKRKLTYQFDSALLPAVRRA

Row | Sequence | binding signal [1] | binding signal [2] | binding signal [3] | binding signal [4] | binding signal [5] | binding signal [6] | binding signal [7] | binding signal [8] | binding signal [9]
1 | CGCGCT | 1.25 fold enrichment (6-mer frequency, TF over GST control) | 1.32 fold enrichment (6-mer frequency, TF over GST control) | 1.13 fold enrichment (6-mer frequency, TF over GST control) | 1.13 fold enrichment (6-mer frequency, TF over GST control) | 1.18 fold enrichment (6-mer frequency, TF over GST control) | 1.17 fold enrichment (6-mer frequency, TF over GST control) | 1.1 fold enrichment (6-mer frequency, TF over GST control) | 1.27 fold enrichment (6-mer frequency, TF over GST control) | 1.21 fold enrichment (6-mer frequency, TF over GST control)
2 | GAAATA | 1.45 fold enrichment (6-mer frequency, TF over GST control) | 1.42 fold enrichment (6-mer frequency, TF over GST control) | 1.48 fold enrichment (6-mer frequency, TF over GST control) | 1.61 fold enrichment (6-mer frequency, TF over GST control) | 1.45 fold enrichment (6-mer frequency, TF over GST control) | 1.64 fold enrichment (6-mer frequency, TF over GST control) | 1.49 fold enrichment (6-mer frequency, TF over GST control) | 1.54 fold enrichment (6-mer frequency, TF over GST control) | 1.5 fold enrichment (6-mer frequency, TF over GST control)
3 | TGTTAA | 1.11 fold enrichment (6-mer frequency, TF over GST control) | 1.15 fold enrichment (6-mer frequency, TF over GST control) | 1.17 fold enrichment (6-mer frequency, TF over GST control) | 1.11 fold enrichment (6-mer frequency, TF over GST control) | 1.09 fold enrichment (6-mer frequency, TF over GST control) | 1.03 fold enrichment (6-mer frequency, TF over GST control) | 1.07 fold enrichment (6-mer frequency, TF over GST control) | 1.13 fold enrichment (6-mer frequency, TF over GST control) | 1.15 fold enrichment (6-mer frequency, TF over GST control)
4 | ACTTGC | 1.46 fold enrichment (6-mer frequency, TF over GST control) | 1.48 fold enrichment (6-mer frequency, TF over GST control) | 1.42 fold enrichment (6-mer frequency, TF over GST control) | 1.41 fold enrichment (6-mer frequency, TF over GST control) | 1.37 fold enrichment (6-mer frequency, TF over GST control) | 1.52 fold enrichment (6-mer frequency, TF over GST control) | 1.54 fold enrichment (6-mer frequency, TF over GST control) | 1.35 fold enrichment (6-mer frequency, TF over GST control) | 1.35 fold enrichment (6-mer frequency, TF over GST control)
5 | ATATAG | 1.15 fold enrichment (6-mer frequency, TF over GST control) | 1.17 fold enrichment (6-mer frequency, TF over GST control) | 1.29 fold enrichment (6-mer frequency, TF over GST control) | 1.19 fold enrichment (6-mer frequency, TF over GST control) | 1.17 fold enrichment (6-mer frequency, TF over GST control) | 1.22 fold enrichment (6-mer frequency, TF over GST control) | 1.2 fold enrichment (6-mer frequency, TF over GST control) | 1.2 fold enrichment (6-mer frequency, TF over GST control) | 1.23 fold enrichment (6-mer frequency, TF over GST control)
6 | TACCCT | 1.33 fold enrichment (6-mer frequency, TF over GST control) | 1.34 fold enrichment (6-mer frequency, TF over GST control) | 1.21 fold enrichment (6-mer frequency, TF over GST control) | 1.31 fold enrichment (6-mer frequency, TF over GST control) | 1.36 fold enrichment (6-mer frequency, TF over GST control) | 1.38 fold enrichment (6-mer frequency, TF over GST control) | 1.36 fold enrichment (6-mer frequency, TF over GST control) | 1.3 fold enrichment (6-mer frequency, TF over GST control) | 1.41 fold enrichment (6-mer frequency, TF over GST control)
7 | TTACTC | 1.31 fold enrichment (6-mer frequency, TF over GST control) | 1.24 fold enrichment (6-mer frequency, TF over GST control) | 1.26 fold enrichment (6-mer frequency, TF over GST control) | 1.19 fold enrichment (6-mer frequency, TF over GST control) | 1.24 fold enrichment (6-mer frequency, TF over GST control) | 1.34 fold enrichment (6-mer frequency, TF over GST control) | 1.32 fold enrichment (6-mer frequency, TF over GST control) | 1.24 fold enrichment (6-mer frequency, TF over GST control) | 1.26 fold enrichment (6-mer frequency, TF over GST control)
